According to PubChem BioAssay (NCI):
About 83,000 compounds went through this panel and 20% of them were active in at least one assay; those are over-represented in the sample as a whole.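 Compound tested at a single concentration for 48 hours in 96-well plates; a percent growth value below 10 was scored as active.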 Unmarked numbers belong to inactive results. Calls of active or inactive are those of the source.

Assays:
Assay in all cases: NCI-60 one-dose screen, 48 h (100 = growth as untreated, 0 = no growth, -100 = all killed)
Conditions in all cases: 10 µM unless noted
[1] = test system: NCI-H226 lung
[2] = test system: 786-0 renal
[3] = test system: DU-145 prostate
[4] = test system: MDA-MB-231 breast
[5] = test system: SF-268 CNS
[6] = test system: SF-539 CNS
[7] = test system: UACC-257 melanoma
[8] = test system: PC-3 prostate
[9] = test system: UACC-62 melanoma
[10] = test system: LOX IMVI melanoma
[11] = test system: SK-MEL-28 melanoma
[12] = test system: SK-MEL-2 melanoma
[13] = test system: SN12C renal
[14] = test system: HL-60(TB) leukemia
[15] = test system: RPMI-8226 leukemia
[16] = test system: NCI/ADR-RES ovarian
[17] = test system: MCF7 breast
[18] = test system: HCT-116 colon
[19] = test system: KM12 colon
[20] = test system: TK-10 renal

Compound	growth [1]	growth [2]	growth [3]	growth [4]	growth [5]	growth [6]	growth [7]	growth [8]	growth [9]	growth [10]	growth [11]	growth [12]	growth [13]	growth [14]	growth [15]	growth [16]	growth [17]	growth [18]	growth [19]	growth [20]
O=C(NCc1ccc([N+](=O)[O-])cc1)Nc1ccc(S(=O)(=O)F)cc1	63.7%	80.1%	102%	80.4%	89.9%	88.3%	83%	74.6%	65.1%	92.9%	96%	105%	85.8%	85.1%	68.9%	78.3%	83.7%	82.2%	84.2%	
C/C(=N/OC(=O)N(C)C)c1cc(Cl)ccc1Cl	99.4%	97.8%	105%	111%	99.4%	103%	103%	106%	108%		113%	95.7%	103%	95.1%	97.9%	99.4%	97.8%	101%	106%	97.7%
CN1C(=O)NC(=O)C(N=Nc2ccc(Cl)cc2)C1=O (configuration not stated)	105%	78.4%	106%	85.7%	93.5%	101%	105%	94.6%	49.9%	102%	122%	117%	103%	90.7%	96.1%	83.5%	93%	93.3%	82.6%	
CC(=O)Nc1ccc(C=C2C(=O)NC(=O)NC2=O)cc1	101%	96.3%	124%	104%	111%	105%	98.4%	93.3%	99.1%	96.8%	106%	109%	103%		98.3%	108%	94%	101%	112%	107%
O=S(=O)(O)c1ccc(-c2ccc([As](=O)(O)O)cc2)cc1	110%	103%	110%	104%	98.5%	105%	93.6%	98%	98%	99.8%	103%	101%	104%	102%	102%	108%	103%	108%	105%	95.5%
CC(=O)N1N=C(c2ccccc2)CC1c1sc(N(CCCl)CCCl)nc1Cl (configuration not stated)	89.1%	99.7%	99.5%	95.3%	94%	106%	92.2%	88.1%	64.5%	103%	108%	87.1%	86.6%	98%		99%	95%	92.5%	95.8%	108%
CN(C)P1(N(C)C)=NP(N(C)C)(N(C)C)=NP(N(C)C)(N(C)C)=N1	99.5%	101%	110%	107%	105%	104%	93.6%	90%	103%	92.7%	107%	98.2%	107%	100%	98.1%	107%	95.4%	102%	104%	95.3%
CC(=O)OC1CCC2(C)C(=CCC3C4CC(CN5CC5)C(=O)C4(C)CCC32)C1 (configuration not stated)	97.7%	87.9%	80.8%	99.6%	101%	98.1%	93.3%	88.3%	94.4%	44.1%	97.9%	106%	99.6%	64.2%	-17% (active)	101%	15.5%	74.4%	-3.45% (active)	-12.1% (active)
CC(=O)N(C)C1=Nc2ccc(Cl)cc2C(c2ccccc2)=[N+]([O-])C1	105%	110%	115%	109%	105%	104%	95.7%	91%	93.7%	95.4%	124%	95.8%	97.2%	135%	113%	111%	104%	99.3%	107%	102%
CNC(=O)Oc1ccccc1-c1ccccc1	113%	95.9%	106%	114%	100%	104%	101%	97.8%		104%	109%	76.3%	106%	94.8%	99.4%	108%	106%	99%	102%	90.5%
CCC[CH2][Sn]1([CH2]CCC)[O]C(=O)c2cccc([N+](=O)[O-])c2C(=O)[O]1	-83.1% (active)	-97.3% (active)	-96.7% (active)	-89.1% (active)	-90.1% (active)	-99.5% (active)	-94.1% (active)	-67.5% (active)	-88.3% (active)	-72% (active)	-93.3% (active)	-92% (active)	-83.4% (active)	-48.2% (active)	-40.5% (active)	-54.4% (active)	-99% (active)	-100% (active)	-83.9% (active)	-95.7% (active)
C1CN1c1nc(N2CC2)nc(N2CC2)n1	58.6%	9.79% (active)	-1.22% (active)	87.8%	30.4%	-7.16% (active)	43.7%	45.2%	41.1%	17%		76.9%	51.7%	0.901% (active)	29.3%	36.8%	20.9%	42.6%	61.8%	78.3%
COc1ccc(/C=C(/C(=O)N2CCCC2)c2cc(OC)c(OC)c(OC)c2)cc1N	75.9%	24.5%	24.6%	62%	47.5%	3.13% (active)	53.8%	14.5%	41.5%	35.3%	60.9%	42.6%	40.8%	-11.9% (active)	31.6%	68.2%	14.2%	23.5%	14.8%	75.3%
O=C(O)c1cccc(CCl)c1	104%	101%	108%	113%	102%	94.3%	94.2%	102%	108%	95.8%	110%	103%	107%	93.4%	105%	103%	98.4%	96.7%	96.3%	97.5%
COc1ccc(/C=C\c2cc(OC)c(OC)c(OC)c2)cc1N/C=C\C(=O)c1c[nH]c2ccccc12	-0.606% (active)	20.9%	3.53% (active)	18.4%	15.1%	-43.4% (active)	78.2%	10.4%	31%	19.6%	33.8%	32.3%	26.1%	-11.4% (active)	19.5%	0.644% (active)	14.7%	2.62% (active)	3.99% (active)	
N#CC1=C(N)Oc2cc3c(cc2C1c1cccs1)OCO3 (configuration not stated)	47.6%	49.5%	15.5%	41.8%	47.3%	0.18% (active)	60.8%	24%	31.1%	37.2%	37.9%	21.2%	52.7%	-28.6% (active)	24.9%	3.49% (active)	15.7%	21.2%	34.2%	56.1%
Cc1cc(NC(=O)/C=C/c2ccc([N+](=O)[O-])cc2)ccc1S(=O)(=O)F	105%	89.1%	103%	99.6%	109%	112%	97.4%	98.9%	98.2%	102%	110%	107%	92.4%	98.5%	87%	106%	91.8%	113%	97%	96.2%
